# Measurements taken from the supplement of paper PMC10338343.
# ± gives the standard deviation.
# System: EfPiwi piRISC loaded with piRNA #1 (26 nt)
# Assay: pre-steady-state target cleavage rate (min^-1); auxiliary factor: 500 nM Ephydatia muelleri Gtsf1; guide: piRNA #1 5'p-UGAGGUAGUAGGUUGUAUAGUAUCCA; MIWI and MILI are mouse PIWI proteins and EfPiwi is from a freshwater sponge; tags in brackets are library labels; higher = faster piRNA-guided slicing of the target
# Method in brief: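 A burst-and-steady-state fit was used to obtain the pre-steady-state cleavage rate. The input data were sequencing reads of uncleaved targets, normalised to depth and to weakly complementary targets, from a […] transcribed, DNA-blocked target RNA library mixed with 1 nM active affinity-purified piRISC holding one synthetic guide, with or without 500 nM GTSF1 partner protein, in HEPES–potassium acetate buffer at 33 °C for 0–8 or 0–960 min. Three trials were pooled and k3 was capped at 0.0001 min^-1.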
row,Sequence,pre-steady-state target cleavage rate
1,GGAGAGGAUACUUUACAACCUACUACGUCA,0.00296 ± 0.0023
2,GGAGACCUUACAAUACAACGUACUACCUCA,0.00409 ± 0.004
3,GGAGUCGAUACUAUACAACCUUCUACCUCA,0.00622 ± 0.0028
4,GGAGACCAUACUAUACAACCUACUAGGUCA,0.00366 ± 0.0023
5,GGAGACCUAUGUAUACAACCUGACUACCUCA,< 0.0001
6,GGAGACCAUACUAUACAACCUACUUGGUCA,0.00392 ± 0.0029
7,GGAGACGCAUACUAUACAACCUACUACCUCA,0.0478 ± 0.018
8,GGAGUGGAUACUAUACAACCUAACUACCUCA,0.00456 ± 0.0023
9,GGAGACCUAACUAUACAACCUUCUACCUCA,0.00554 ± 0.0031
10,GGAGACCAAACUAUACUACCUACUACCUCA,0.00362 ± 0.0032
11,GGAGACGAUACUAUACAACCUACUACCUACA,0.00797 ± 0.0032
12,GGAGUGGAUACUAUAGAACCUACUACCUCA,0.00377 ± 0.0019
13,GGAGACGAUACUAUACAACCUAGUAGCUCA,0.00474 ± 0.0023
14,GGAGAGGAUACUAUACAACCUACUUGGUCA,0.00425 ± 0.0034
15,GGAGACCUUACUAUACAACCUAGUACCUGA,0.00509 ± 0.0037
16,GGAGACGUAACUAUACAACCUACUACCUCA,0.0248 ± 0.0098
17,GGAGACCAUACUAUACAACCAACUACCUGA,0.00258 ± 0.0022
18,GGAGUGGAUACAAUACAAGCUACUACCUCA,0.00566 ± 0.0028
19,GGAGACGAUACUUUACAACGUACUACCUCA,0.00234 ± 0.0017
20,GGAGACCAUACUAUACACACCUACUACCUCA,0.00511 ± 0.0031

row,Sequence,pre-steady-state target cleavage rate
1,GGAGACCAAACUAUACAACCUUCUACCUCA,0.00406 ± 0.0026
2,GGAGUGGAUACUAUACAACCUCACUACCUCA,0.00417 ± 0.0022
3,GGAGACCAAACUAUACAACCAACUACCUCA,0.00588 ± 0.003
4,GGAGUGGAUACUAUACAACCUUGAACCUCA,0.00462 ± 0.0029
5,GGAGACCUUACUAUACAACCAACUACCUCA,0.00528 ± 0.003
6,GGAGACCUAUGAUAUGUACCUUCUACCUGA,< 0.0001
7,GGAGAGCAUUCUAUACAACCUACUACCUCA,0.0192 ± 0.01
8,GGAGAGGAUACUAUACAACCAACUUCCUCA,0.00313 ± 0.0024
9,GGAGACCUAUGAUAACAACCUACUAGCACA,< 0.0001
10,GGAGACCUAUGAUAUGUACCAACUACCACA,< 0.0001
11,GGAGACGAUACUAUACAACCUACCACCUCA,0.00631 ± 0.0033
12,GGAGAGGAUACUAUACAACCUACUAGCUGA,0.00408 ± 0.002
13,GGAGAGGAUACUAUACACACCUACUACCUCA,0.00541 ± 0.0039
14,GGAGAGGAUACUAUACAACCUUCUUCCUCA,0.00382 ± 0.0025
15,GGAGACCUUACUAGUACAACCUACUACCUCA,0.00695 ± 0.0046
16,GGAGACCUAUGAUAUGUACCUACAUACCUCA,< 0.0001
17,GGAGAGGAUACUAUACAACCUACUUCCUGA,0.00331 ± 0.0022
18,GGAGACCUUACUAUACAACCUAGUACGUCA,0.00357 ± 0.0023
19,GGAGUGGAUACUAUACAUCCUAGUACCUCA,0.00411 ± 0.0015
20,GGAGACCUAUGUAUACAACCUACUACCUCU [g2:g19:cont:t1U],0.404 ± 0.18
